In PubChem BioAssay:
Unmarked numbers belong to inactive results. Active and inactive are the calls of the source.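 Rule for the calls: active = fluorescence slope after compound addition differing from the mean of all screened samples at 99.7% confidence, in either direction; inactive = the rest.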

The compounds below were run against Alpha-2C adrenergic receptor (Homo sapiens) (UniProt P18825) (assay: compounds altering alpha2C-coupled GIRK flux – cell-based, HEK293 alpha2C/GIRK1/2, thallium flux, primary screen (AID 624;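 note: slope of fluorescence ratio to pre-addition baseline per second over 15 to 24 s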)). Conditions: thallium flux BTC fluorescence, at 10 µM, actives lie on both sides.
Chain of Alpha-2C adrenergic receptor (Homo sapiens) (P18825 whole entry, looked up): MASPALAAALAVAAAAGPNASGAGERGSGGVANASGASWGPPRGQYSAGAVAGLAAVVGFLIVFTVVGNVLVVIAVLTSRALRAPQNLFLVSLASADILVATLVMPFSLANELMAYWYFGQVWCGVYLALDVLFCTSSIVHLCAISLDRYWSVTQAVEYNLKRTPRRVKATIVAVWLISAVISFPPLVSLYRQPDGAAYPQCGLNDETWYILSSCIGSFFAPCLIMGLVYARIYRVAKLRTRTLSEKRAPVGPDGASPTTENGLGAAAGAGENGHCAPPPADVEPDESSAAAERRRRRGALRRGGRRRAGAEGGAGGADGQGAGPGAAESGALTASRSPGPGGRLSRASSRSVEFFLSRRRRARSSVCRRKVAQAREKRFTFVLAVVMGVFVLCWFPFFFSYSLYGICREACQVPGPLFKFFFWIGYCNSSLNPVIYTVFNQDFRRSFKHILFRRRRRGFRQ
In the case of O=C(O)c1cc(O)c2c(c1)C(=O)c1cccc(O)c1C2=O, the slope is reported as -0.00744 (active). CCCCC(=O)Nc1c(O)c2ccccc2[nH]c1=O was tested, and the slope was 0.00511. Cc1cc(C)n(CC(=O)n2c3c(c4ccccc42)CCCC3)n1 showed a slope of 0.0062. In the case of CCC(NC(C)C)C(O)c1ccc(O)c(O)c1 (stereo unspecified), the slope is reported as 0.00513. In the case of COc1ccc(C2CNC(=O)C2)cc1OC1CCCC1 (stereo unspecified), the slope is reported as 0.00579. With Cn1cnc2c1c(=O)[nH]c(=O)n2C the slope was 0.00542. For N=c1nc(N2CCCCC2)cc(N)n1O, the slope was 0.00444. CCCCCC(=O)N1CC2(C)CN(C(=O)CCCCC)CC(C)(C1)C2=O gave a slope of 0.00564. O=C(O)Cc1ccc(-c2ccccc2)cc1 was tested, and the slope was 0.00497. For CCSc1nc(N)c(C#N)c(-c2ccccc2Cl)c1C#N, the slope was 0.00512. O=C(OCC#CCSc1nnc(-c2ccccc2)o1)c1cccs1 showed a slope of 0.00513. In the case of Nc1nc(F)nc2c1ncn2[C@@H]1O[C@H](CO)[C@@H](O)[C@@H]1O, the slope is reported as 0.00434. Cc1nc2sccn2c(=O)c1CCN1CCC(=C(c2ccc(F)cc2)c2ccc(F)cc2)CC1 was tested, and the slope was 0.0045. OCCNC1=NCCN1 showed a slope of 0.00539. CCC[C@@H]1C[C@@H](C(=O)N[C@H]([C@@H](C)O)[C@H]2O[C@H](SC)[C@H](O)[C@@H](O)C2O)N(C)C1 (stereo partly specified) showed a slope of 0.0059. CCOC(=O)C1=C[C@]2(CC)CCCN3CCc4c(n1c1ccccc41)[C@@H]32 was tested, and the slope was 0.013 (active).
